High-throughput results from PubChem.
NTR1 agonist: NTR1 (human) agonism; AID 493036; activation, % at 20 µM; P30989; NTR1-U2OS beta-arrestin-GFP spot imaging, agonist mode; actives 0.17% (n = 330,000);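 active = activation at or above 40% of the spot to cytoplasm intensity ratio, with at least 20 cells analyzed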
APOBEC3G inh: APOBEC3G (human) deaminase inhibition | inhibition, % at 20 µM | Q9HC16 | recombinant A3G, ssDNA deamination FAM/TAMRA fluorescence | AID 493012 | actives 0.28% (n = 330,000);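 active = inhibition of at least 40% at 20 µM, with no more than 30% in the related APOBEC3A deaminase screen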
APOBEC3A inh: inhibitors of human APOBEC3A DNA deaminase; P31941; recombinant A3A, FAM/TAMRA ssDNA deamination fluorescence; inhibition, % at 20 µM; actives 0.41% (n = 330,000);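 active = at least 40% inhibition at 20 µM here, with at most 30% in a related deaminase screen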
AHR act: human AHR activation; activation, % at 5 µM; P35869; actives 2.5% (n = 320,000); AHR-responsive luciferase reporter cells, luminescence; AID 2796; in the data active = activation above about 47%
A3A conf: APOBEC3A (human) deaminase inhibition, confirmed; actives 63% (n = 1,400); shares compounds with APOBEC3A inh; recombinant A3A, ssDNA deaminase UDG fluorescence assay; inhibition, % at 20 µM; AID 493151;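 active = inhibition reaching a set limit, 80% of the first screen's cutoff, at 20 µM in any replicate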
A3G conf: APOBEC3G (human) deaminase inhibition, confirmed | recombinant A3G ssDNA deaminase, UDG/FAM-TAMRA fluorescence | actives 72% (n = 890) | shares compounds with APOBEC3G inh | inhibition, % at 20 µM;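 active = inhibition reaching a set limit in any replicate at 20 µM, the limit being 80% of the first screen's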
UDG ctr A3G: counter-screen for APOBEC3G inhibitors: E. coli UDG; UDG counterscreen, FAM/TAMRA oligo fluorescence; AID 504715; shares compounds with APOBEC3G inh; 710 tested, under 10 active; inhibition, % at 20 µM;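 active = compounds giving 40% or more inhibition at 20 µM in any one of the three replicates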;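 note: inhibitors lower the FAM signal released by uracil excision and alkaline cleavage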
Large screens that a line does not name were inactive (follow-up assays come after a bar, where shown). Hits are enriched below; roughly 3.2% of the tested compounds scored in any of these assays.

CSc1nc(=NC(C)=O)ss1	APOBEC3G inh 50.6 | A3G conf 42.8 | UDG ctr A3G inactive
Cc1cc(C)c[n+](CC(=O)c2ccccc2)c1	none (no result: AHR act)
O=C(O)CCCCCCCCCCCc1ccccc1	none
Cc1cc(C)c2c(=O)n(CC(=O)Nc3cccc(Cl)c3C)sc2n1	APOBEC3G inh 72 | A3G conf 83 | UDG ctr A3G inactive
O=C(CCC(=O)OCC(=O)c1ccc(Cl)cc1Cl)Nc1cccc2cccnc12	APOBEC3G inh 54.1 | A3G conf inactive | UDG ctr A3G inactive
Cc1ccc(C(=O)NC(=S)NCc2cccnc2)cc1C	none
CCOc1ccc(C(=S)NC2CCCCC2)cc1OCC	APOBEC3G inh 55.7 | A3G conf 49.1 | UDG ctr A3G inactive
O=[N+]([O-])c1ccc(C(O)CN2CCN(c3ccccc3)CC2)cc1 (configuration not stated)	none
Cc1ccc(NC(=O)CSc2nc3[nH]ncc3c(=O)[nH]2)cc1	APOBEC3G inh 51.9 | A3G conf inactive
CCCCn1c(N)c(N(CC(C)C)C(=O)C2CC(=O)N(Cc3ccccc3)C2)c(=O)[nH]c1=O (configuration not stated)	none
CS(=O)(=O)c1ccc2sc(NC(=O)c3cc4ccccc4o3)nc2c1	APOBEC3A inh 53.1 | A3A conf inactive
CCCCCC(=O)Nc1cccc(C2=NOC3(C2)C[C@@H](C(N)=O)N(C(=O)c2ccc(Cl)cc2)C3)c1 (some centres not stated)	none
COCCN(C(=S)Nc1c(C)cc(C)cc1C)C(C)c1cccs1 (configuration not stated)	none
CCOC(=O)N1CCc2c(sc(N)c2C#N)C1	APOBEC3G inh 49 | A3G conf 36
COc1cc(/C=C(/C#N)c2nc3ccccc3[nH]2)ccc1OCC(=O)Nc1ccccc1C	none
Oc1ccc(-c2nc(=S)[nH][nH]2)cc1	APOBEC3G inh 64.2 | A3G conf 89.6 | UDG ctr A3G inactive
Cn1c(=O)c(C(=O)COC(=O)c2cc(-c3ccco3)nc3ccccc23)c(N)n(CC2CC2)c1=O	APOBEC3A inh 46.9 | A3A conf 31.6
O=C(Nc1nc(-c2nc3ccccc3s2)cs1)C1CC1	APOBEC3G inh 43 | A3G conf inactive
Nc1ccccc1Oc1ccc2ccccc2c1	none
N#CC1(NC(=O)CSc2nnc(-c3ccccc3F)o2)CCCCC1	none
Cc1ccc(C(=O)N2CCN(c3ncccn3)CC2)o1	none
COc1ccc(OC)c(CCNC(=O)Cn2sc3nc(C)cc(C)c3c2=O)c1	APOBEC3G inh 63 | A3G conf 78
COc1ccccc1-c1noc(-c2ccncc2)n1	none
Cc1cccc(CN2CCN(C(C)C(=O)NC(C)c3ccccc3)CC2)c1 (configuration not stated)	none
COC(=O)Cc1sc(-c2ccccn2)nc1-c1ccccc1	APOBEC3G inh 49 | A3G conf 41 | UDG ctr A3G inactive
COc1ccc(/C=C2\CCCC3C2=NN(C(=O)c2ccco2)C3c2ccc(OC)c(OC)c2)cc1OC (configuration not stated)	none
Cc1ccc(/C=N/n2c(-c3ccncc3)n[nH]c2=S)o1	APOBEC3G inh 47 | A3G conf 90 | UDG ctr A3G inactive
Cn1cnc2c1c(=O)n(Cc1cccc(Cl)c1)c(=O)n2C	none
COc1ccc(-c2cn3cccnc3n2)cc1NC(=O)C1CC1	none
COC(=O)c1ccccc1NC(=O)c1sc(=S)n(C)c1N	APOBEC3G inh 40 | A3G conf 41 | UDG ctr A3G inactive
CC/C(=N/Nc1cccc(C)c1)c1cnnc(SC)n1	APOBEC3G inh 46 | A3G conf inactive
COc1ccc(-c2nc(=S)[nH][nH]2)cc1	APOBEC3G inh 61.9 | A3G conf 94.6 | UDG ctr A3G inactive
COc1cc(OC)c(C2CC(=O)N3CN(c4ccccc4C)CSC3=C2C#N)cc1OC (configuration not stated)	APOBEC3G inh 44 | A3G conf inactive
COc1ccc(-c2nc(=S)[nH][nH]2)cc1OC	APOBEC3G inh 61.1 | A3G conf 93.2 | UDG ctr A3G inactive
CCOC(=O)c1sc(NC(=O)CSc2n[nH]c(-c3ccccc3)n2)c(C#N)c1C	APOBEC3G inh 47 | A3G conf 32 | UDG ctr A3G inactive
CCN1C(=O)c2ccc(C(=O)Nc3c(C)cc(C)cc3C)cc2C1=O	none
COc1ccc(N2C(=O)CC(Sc3n[nH]c(-c4ccccc4)n3)C2=O)cc1 (configuration not stated)	APOBEC3G inh 52.8 | A3G conf 62.1 | UDG ctr A3G inactive
CC1=NN(c2ccccc2)C(=O)C1N=Nc1ccccc1 (configuration not stated)	none
CC(=O)c1sc2nc(-c3cccs3)ccc2c1N	APOBEC3G inh 44.5 | A3G conf 30.6 | UDG ctr A3G inactive
N#CNc1nc(O)cc(=O)[nH]1	none
Cc1cc(Br)ccc1SCC(=O)Nc1cccnc1	none
O=C(Cc1c[nH]c2ccccc12)N1CCN(S(=O)(=O)c2ccc(Cl)cc2)CC1	APOBEC3A inh 40 (no result: AHR act) | A3A conf inactive
O=CC1=C(N2CCOCC2)/C(=C/c2ccc(Cl)cc2)CC1	none
COc1cc([N+](=O)[O-])ccc1NC(=O)CCS(=O)(=O)c1ccc2c(c1)n(C)c(=O)c(=O)n2C	none
S=c1[nH]nc(-c2ccco2)n1/N=C/c1c(Cl)cccc1Cl	APOBEC3G inh 43 | A3G conf 71 | UDG ctr A3G inactive
CCOC(=O)C1(Cc2cccc(Cl)c2)CCCN(CCO)C1 (configuration not stated)	none
c1ccc2c(c1)CCN(c1ncnc3c1[nH]c1ccccc13)C2	none
S=c1[nH]c2ccc(Cl)cc2[nH]1	APOBEC3G inh 40.6 | A3G conf 80.6 | UDG ctr A3G inactive
COc1ccc2c(C)cc3n[nH]c(=S)n3c2c1	APOBEC3G inh 52 | A3G conf 87 | UDG ctr A3G inactive
CCN1CCN(c2nc(-c3ccccc3Cl)nc3ccccc23)CC1	APOBEC3G inh 44 | A3G conf inactive | UDG ctr A3G inactive
CC(=O)NC1C(OCc2ccccc2)OC2COC(c3ccccc3)OC2C1OCC(=O)O (configuration not stated)	none
COc1ccc(OC)c(C2CC(=O)N3CN(c4ccccc4)CSC3=C2C#N)c1 (configuration not stated)	APOBEC3G inh 46 | A3G conf 56 | UDG ctr A3G inactive
S=c1[nH]nc(-c2ccncc2)n1/N=C/c1ccccc1	APOBEC3G inh 55 | A3G conf 71 | UDG ctr A3G inactive
COc1cc(-c2nc(=S)[nH][nH]2)cc(OC)c1OC	APOBEC3G inh 61.8 | A3G conf 94.5 | UDG ctr A3G inactive
CCOC(=O)c1cc(-c2ccc(OC)cc2)nn1-c1ccccc1C(=O)O	APOBEC3G inh 63 | A3G conf 41 | UDG ctr A3G inactive
O=C(O)/C=C/C(=O)OC1CC2CCC1C2 (configuration not stated)	none
